Test results reported in the supplement of paper PMC6555819.

tested on: LXRb:RXRa (NR concentration 270 nM, RXRa partner concentration 90 nM); test: PBM binding z-score (relative to random genomic background probes); higher = stronger binding; sequences stand for … in GC…GCGATTGACAGCGTAGAATGAAGG
Procedure: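 Protein-binding microarray (Agilent 4x180K custom design, double-stranded 60-nt probes: 5' GC cap, 34-nt variable region, 24-nt constant primer region; full probe sequence given). Purified or IVT nuclear receptor:RXRα heterodimers (3:1 NR:RXRα, mostly 270:90 nM) or homodimers were incubated for 1 h in PBS with 2% milk and no ligand, then detected with Alexa488 antibodies. Fluorescence from o1-orientation probes (~5 replicates averaged) was converted to z-scores against 500 random hg19 background probes. Variable regions are seed direct-repeat (DR0–DR5) sites, all their single-nucleotide variants and half-site ablations.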

Sequence | PBM binding z-score
CAAACTAGGTCACAGTGGTCAAAGTCCGTGCGTA | 2.4
CCTTAAGGGTCACGAGGTTATAGCACGACGAGCG | 5.38
CCTACTGGGCCATTCAGAGGGCATTGATCATATG | -0.224
AGAATGGGGTTATACGTAGATCAGGGAAGAAAGT | 4.38
CGTCCAAGGTTAAGGTCAGTGAAAGAGACTCGAA | 2.62
CCTCGGAGGACAACAGGAGGTCATAGCTGCCAGA | 3.15
TAGCCTAGGTCATGCGGGACAGTATAGTGTCGGC | 1.88
AGAATGAGGTCAAGATCAGGGAAACAGAATACAT | 5.08
AGTCAAACTTCAGGACGAGGTAACGTAAAGCACG | -0.266
AATACAGGGTGACTAGGCCAGAGTAGGTACGAAT | 0.204
ATCGAAAGGTCTAAGGTGAGTATACCCACCCGAA | 0.196
ATATGTAGTTTATCGGGTCATTCAGTTTGCGCAT | 2.94
TCTTGTAGATCAATAGAAGTTAAGAAAGTGCGCT | 0.436
TTGCCAAGGTGAAAGGTCGTTGATGCACGCCTTG | 2.63
CCTACTGGTCCAAGGTCATTGATCAGTCAAAGCA | 3.52
TAGCCTAGTTCATGCGGGCCAGTATAGTGTCGGC | -0.398
CCTACTGGGCCTAAGGTCATTGATTCCAATGCTC | 3.36
CGTCAAAGTTCAACTAAGGTTACGTAAAGCACGC | 5.4
GATACAGGGTCAAGGTCAGAGTACGCGTATTGAT | 4.85
TACCCTAGGTCATGGGCCAGTATACCACGCGAAC | 4.07

Sequence | PBM binding z-score
CCTTACGGGTCCCTCCAGGTTATAGCATCGGAGT | -0.459
TCTCGGAGGAAACGAAAGGTCAGAGCTCGACATC | 3.1
CGAACTAGGTCGAGGACAGTGAATCTCCGCACGC | -0.262
CAAACTAGGTCACGAGAGGTCAAAGTCGAATGAC | 7.33
GCTAGTTGGTCAGTAAAATGTCACACACCGGTCG | -0.14
GCTTACAGGTCAAAGGTTATAGCATGAATAGAAT | 6.06
TGTCAACGTTCAAAGGTAACGTAAGTATCCACAC | 0.759
CGTCCAAGGACAATGCTAGGTCAGTGAAAGCATT | -0.0607
TAGCCTAGGTCATACAGGGGCCAGTATAGAAAGC | 2.48
CCTACGGGGCCACGAAAGGTCATTGATTCAGTGA | 5.02
CCAGACAGGTGAGAAGGTAACTCAGCCTCGATTA | 0.609
ATATGTAGGTTAGCTGGGGTCCTTCAGACTAGGC | 0.853
CGAACAAGGTCATTGACAGGACAGTGAATAGTAA | 4.62
TCTTGTAGATCGATAGAGGTTAAGAAAGTGCGCT | 1.52
TTACCAAGGTGAAAGGTCGTTGCTGCACGCCTTG | 2.89
TCTATTAGTTGATTAGGGCAACCGAAACAGCGGA | 0.544
GGAACGAGGTCATTCGAGTTGATAGCATGGCGAT | 4.8
AGAATGGGGTTACCAAAGATCAGGGAAACGCTTG | 5.03
TCTAGTCGGTCAAAGGTCACACACTCGAAATGCG | 5.97
CACACTAGGTCACAGAGGTCAAAGTCCGTGCGTA | 6.24
